Assay results taken from PubChem BioAssay (NCI).
About 79,000 compounds went through this panel and 15% of them were active in at least one assay; those are over-represented in the sample as a whole. Activity calls are given as the source filed them. No stated cut-off is given here; in the data, active means growth inhibition above about 70%; inactive means the rest.

Legend:
[1] = NCI Yeast Anticancer Drug Screen. Data for the rad52 strain (AID 147);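 further: 0% = growth of vehicle-treated control cultures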; conditions: S. cerevisiae rad52 mutant growth inhibition, hits give high values
Summary of the method: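 Here a repair-compromised yeast strain receives each compound; its growth is then quantified and normalised to vehicle-only controls.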

[2] = NCI Yeast Anticancer Drug Screen. Data for the wt1 strain (AID 149);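 further: 0% = growth of vehicle-treated wt1 cultures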; conditions: S. cerevisiae wt1 strain (SPY 50644) growth inhibition, hits give high values
Summary of the method: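 wt1 yeast, compound-treated; % growth inhibition vs vehicle control.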

[3] = NCI Yeast Anticancer Drug Screen. Data for the rad50EPP+ strain (AID 151);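 further: 0% = growth of vehicle-treated control cultures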; conditions: S. cerevisiae rad50 mutant strain, hits give high values
Summary of the method: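 Read-out is yeast growth inhibition relative to vehicle; cells used were the rad50EPP+ strain.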

[4] = NCI Yeast Anticancer Drug Screen. Data for the rad50 strain (AID 155);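 further: 0% = growth of vehicle-only cultures of the same strain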; conditions: S. cerevisiae rad50 strain growth inhibition, hits give high values
Summary of the method: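 Genetically altered yeast (DNA repair pathway); compound treatment; growth inhibition vs vehicle ctrl.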

[5] = NCI Yeast Anticancer Drug Screen. Data for the mec2-1 strain (AID 157); conditions: S. cerevisiae mec2-1 strain, hits give high values
Summary of the method: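 Using mec2-1 yeast: add compound, measure growth, express inhibition versus vehicle-treated cultures.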

[6] = NCI Yeast Anticancer Drug Screen. Data for the rad14 strain (AID 159);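 further: 0% = growth of vehicle-treated control cultures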; conditions: S. cerevisiae rad14 strain growth inhibition, hits give high values
Summary of the method: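 Test compounds were applied to a repair-deficient yeast strain. Its growth was then compared with that of cultures given vehicle alone, and inhibition was expressed relative to those controls.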

[7] = NCI Yeast Anticancer Drug Screen. Data for the sgs1 mgt1 strain (AID 161);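 further: 0% = growth of cultures given vehicle only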; conditions: S. cerevisiae sgs1 mgt1 strain, hits give high values
Summary of the method: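 Growth of a repair-deficient yeast mutant was monitored after compound treatment and expressed as inhibition relative to vehicle-treated cultures.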

[8] = NCI Yeast Anticancer Drug Screen. Data for the CLN2oe strain (AID 163);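 further: 0% = growth of vehicle-only control cultures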; conditions: S. cerevisiae CLN2oe strain, hits give high values
Summary of the method: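 Whole-cell yeast growth assay. A strain engineered for altered cell-cycle control received compound, and inhibition relative to vehicle-treated cultures was recorded.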

[9] = NCI Yeast Anticancer Drug Screen. Data for the cln2 rad14 strain (AID 165);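 further: 0% = growth equal to vehicle treated cultures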; conditions: S. cerevisiae cln2 rad14 strain, hits give high values
Summary of the method: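 Yeast strain cln2 rad14, bearing defects in cell cycle control and DNA repair, serves as the test system; values reflect growth inhibition compared with vehicle.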

[10] = NCI Yeast Anticancer Drug Screen. Data for the bub3 strain (AID 167); conditions: S. cerevisiae bub3 mutant strain, hits give high values
Summary of the method: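 Yeast carrying a defined mutation is treated with each compound, and growth is compared with that of vehicle-exposed cells to give inhibition.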

[11] = NCI Yeast Anticancer Drug Screen. Data for the mlh1 strain (AID 171);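 further: 0% = growth of vehicle-treated control cultures of the same strain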; conditions: S. cerevisiae mlh1 strain growth inhibition, hits give high values
Summary of the method: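 A yeast strain with a defined genetic lesion serves as the test organism. Cultures receive compound or vehicle, and growth is measured.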

[12] = NCI Yeast Anticancer Drug Screen. Data for the sgs1 strain (AID 173);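 further: 0% = growth of vehicle-only control cultures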; conditions: S. cerevisiae sgs1 mutant, hits give high values
Summary of the method: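 A genetically defined yeast mutant is incubated with the test compound, and its growth is compared to that of the same strain given vehicle.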

[13] = NCI Yeast Anticancer Drug Screen. Data for the mlh1 rad18 strain (AID 175); conditions: S. cerevisiae mlh1 rad18 strain growth inhibition, hits give high values
Summary of the method: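 Steps: expose repair-defective yeast to compound; measure growth; express inhibition against vehicle-treated controls.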

[14] = NCI Yeast Anticancer Drug Screen. Data for the wt2 strain (AID 169);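 further: 0% = growth of vehicle-treated yeast cultures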; conditions: S. cerevisiae wt2 strain growth inhibition, hits give high values
Summary of the method: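 Treated yeast vs. vehicle-treated yeast: growth inhibition determined.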

[15] = NCI Yeast Anticancer Drug Screen. Data for the rad18 strain (AID 177); conditions: S. cerevisiae rad18 mutant growth inhibition, hits give high values
Summary of the method: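 Measured value is growth inhibition of a yeast strain bearing a DNA repair alteration, referenced to vehicle-treated cells.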

[16] = at 5.0 µM (retest, dose inferred, filed as 0.5)
[17] = at 50.0 µM (retest, dose inferred, filed as 5.0)

Measured: growth inhibition

O=P(NC1CCCCC1)(OCc1ccccc1)OCc1ccccc1
inactive: [1]; at 1.2 µM -1% | [1]; at 3.7 µM 4% | [1]; at 11.0 µM 16% | [1]; at 33.0 µM 26% | [1]; at 100.0 µM 26% | [2]; at 1.2 µM 0% | [2]; at 3.7 µM 3% | [2]; at 11.0 µM 0% | [2]; at 33.0 µM 3% | [2]; at 100.0 µM 7% | [3]; at 1.2 µM 2% | [3]; at 3.7 µM 4% | [3]; at 11.0 µM 10% | [3]; at 33.0 µM 9% | [3]; at 100.0 µM 7% | [4]; at 1.2 µM 3% | [4]; at 3.7 µM 5% | [4]; [16] 8% | [4]; at 11.0 µM 11% | [4]; at 33.0 µM 19% | [4]; [17] 14% | [4]; at 100.0 µM 26% | [5]; at 1.2 µM 1% | [5]; at 3.7 µM 1% | [5]; [16] 5% | [5]; at 11.0 µM 7% | [5]; at 33.0 µM 10% | [5]; [17] 4% | [5]; at 50.0 µM 23.6% | [5]; at 100.0 µM 11% | [6]; at 1.2 µM -1% | [6]; at 3.7 µM -2% | [6]; at 11.0 µM 4% | [6]; at 33.0 µM 6% | [6]; at 100.0 µM 13% | [7]; [16] 7% | [7]; [17] 7% | [7]; at 50.0 µM 42.3% | [8]; at 1.2 µM 7% | [8]; at 3.7 µM 2% | [8]; at 11.0 µM 10% | [8]; at 33.0 µM 12% | [8]; at 100.0 µM 17% | [9]; [16] 15% | [9]; [17] 9% | [9]; at 50.0 µM -12.7% | [10]; at 1.2 µM 0% | [10]; at 3.7 µM 4% | [10]; [16] 3% | [10]; at 11.0 µM 3% | [10]; at 33.0 µM 5% | [10]; [17] 2% | [10]; at 50.0 µM 7.8% | [10]; at 100.0 µM 2% | [11]; at 1.2 µM -7% | [11]; at 3.7 µM 0% | [11]; at 11.0 µM 2% | [11]; at 33.0 µM 4% | [11]; at 100.0 µM 7% | [12]; at 1.2 µM 0% | [12]; at 3.7 µM -1% | [12]; at 11.0 µM 0% | [12]; at 33.0 µM 9% | [12]; at 100.0 µM 17% | [13]; [16] 3% | [13]; [17] 3% | [13]; at 50.0 µM 34.8%
active: [4]; at 50.0 µM 73.3%

CCCCC(CC)C(=O)[O][Sn]([CH2]CCC)([CH2]CCC)[O]C(=O)C(CC)CCCC (stereo not drawn)
inactive: [1]; at 1.2 µM 6% | [1]; at 3.7 µM 11% | [1]; at 11.0 µM 47% | [2]; at 1.2 µM -14% | [2]; at 3.7 µM -7% | [2]; at 11.0 µM 46% | [4]; at 1.2 µM 14% | [4]; at 3.7 µM 11% | [4]; [16] 50% | [4]; at 11.0 µM 51% | [5]; at 1.2 µM -11% | [5]; at 3.7 µM 14% | [5]; at 11.0 µM 56% | [5]; [17] 69% | [6]; at 1.2 µM -8% | [6]; at 3.7 µM 3% | [6]; at 11.0 µM 47% | [8]; at 1.2 µM -21% | [8]; at 3.7 µM 5% | [8]; at 11.0 µM 37% | [9]; [16] 59% | [10]; at 1.2 µM 6% | [10]; at 3.7 µM 18% | [10]; [16] 44% | [10]; at 11.0 µM 68% | [14]; at 1.2 µM -27% | [14]; at 3.7 µM -10% | [14]; at 11.0 µM 49% | [11]; at 1.2 µM -38% | [11]; at 3.7 µM -21% | [11]; at 11.0 µM 33% | [12]; at 1.2 µM 2% | [12]; at 3.7 µM -5% | [12]; at 11.0 µM 37% | [13]; [16] 58% | [15]; at 1.2 µM -2% | [15]; at 3.7 µM 0% | [15]; at 11.0 µM 46%
active: [1]; at 33.0 µM 92% | [1]; at 100.0 µM 98% | [2]; at 33.0 µM 93% | [2]; at 100.0 µM 98% | [4]; at 33.0 µM 92% | [4]; [17] 98% | [4]; at 50.0 µM 86.4% | [4]; at 100.0 µM 97% | [5]; [16] 72% | [5]; at 33.0 µM 94% | [5]; at 50.0 µM 87.7% | [5]; at 100.0 µM 98% | [6]; at 33.0 µM 90% | [6]; at 100.0 µM 97% | [8]; at 33.0 µM 92% | [8]; at 100.0 µM 98% | [9]; [17] 97% | [9]; at 50.0 µM 86.2% | [10]; at 33.0 µM 95% | [10]; [17] 93% | [10]; at 50.0 µM 89.8% | [10]; at 100.0 µM 98% | [14]; at 33.0 µM 90% | [14]; at 100.0 µM 98% | [11]; at 33.0 µM 88% | [11]; at 100.0 µM 97% | [12]; at 33.0 µM 89% | [12]; at 100.0 µM 97% | [13]; [17] 98% | [13]; at 50.0 µM 88.8% | [15]; at 33.0 µM 91% | [15]; at 100.0 µM 97%
